In PubChem BioAssay (NCI):
Compounds without any hit were thinned out: in the full panel of roughly 83,000, 20% have a hit.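 Negative percent growth values reflect cell death: -40 means 40% of the cells present at the start died, and -100 means all died.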 A number with no mark means an inactive call. The source made the active and inactive calls. The calls were made as follows: active = growth percent below 10; inactive = the rest.

What was measured:
Assay in all cases: NCI-60 one-dose screen, 48 h (100 = growth as untreated, 0 = no growth, -100 = all killed)
Conditions in all cases: 10 µM unless noted
HCT-15 colon = tested on: HCT-15 colon
HT29 colon = tested on: HT29 colon
SNB-75 CNS = tested on: SNB-75 CNS
SNB-19 CNS = tested on: SNB-19 CNS
PC-3 prostate = tested on: PC-3 prostate
UACC-62 melanoma = tested on: UACC-62 melanoma
LOX IMVI melanoma = tested on: LOX IMVI melanoma
SK-MEL-28 melanoma = tested on: SK-MEL-28 melanoma
U251 CNS = tested on: U251 CNS
SK-MEL-5 melanoma = tested on: SK-MEL-5 melanoma

SMILES: Cc1ccccc1-c1cc(Cc2ccc(F)cc2)c(=O)[nH]n1
- growth (HCT-15 colon): 110%
- growth (HT29 colon): 117%
- growth (SNB-75 CNS): 101%
- growth (SNB-19 CNS): 88.2%
- growth (PC-3 prostate): 116%
- growth (UACC-62 melanoma): 99.6%
- growth (LOX IMVI melanoma): 98.9%
- growth (SK-MEL-28 melanoma): 118%

SMILES: O=C1Nc2ccccc2/C1=N/c1nc(-c2ccc(Cl)cc2)cs1
- growth (HCT-15 colon): 71.2%
- growth (HT29 colon): 46.3%
- growth (SNB-75 CNS): 90.8%
- growth (U251 CNS): 53.8%
- growth (PC-3 prostate): 35.2%
- growth (SK-MEL-5 melanoma): 76.7%
- growth (UACC-62 melanoma): 61%
- growth (LOX IMVI melanoma): 68.9%
- growth (SK-MEL-28 melanoma): 84.4%

SMILES: O=S(=O)(c1ccccc1)N1CCCc2ccccc21
- growth (HCT-15 colon): 99.3%
- growth (HT29 colon): 99.8%
- growth (SNB-75 CNS): 95%
- growth (U251 CNS): 90.3%
- growth (PC-3 prostate): 91.3%
- growth (SK-MEL-5 melanoma): 102%
- growth (UACC-62 melanoma): 91.7%
- growth (LOX IMVI melanoma): 96.4%
- growth (SK-MEL-28 melanoma): 105%

SMILES: O=C(Nc1ccc2cc3ccc(NC(=O)NC4CCCCC4)cc3nc2c1)NC1CCCCC1
- growth (HCT-15 colon): 111%
- growth (HT29 colon): 82.7%
- growth (SNB-75 CNS): 58.6%
- growth (U251 CNS): 56.2%
- growth (PC-3 prostate): 83.7%
- growth (SK-MEL-5 melanoma): 107%
- growth (UACC-62 melanoma): 87.8%
- growth (LOX IMVI melanoma): 63%
- growth (SK-MEL-28 melanoma): 79%

SMILES: CCN(CC)CCSCCCNc1c(C)cnc2cc(Cl)ccc12
- growth (HCT-15 colon): 76.7%
- growth (HT29 colon): 54.9%
- growth (SNB-75 CNS): 85.4%
- growth (U251 CNS): 84%
- growth (PC-3 prostate): 85.1%
- growth (SK-MEL-5 melanoma): 75.3%
- growth (UACC-62 melanoma): 93.9%
- growth (LOX IMVI melanoma): 79.5%
- growth (SK-MEL-28 melanoma): 87%

SMILES: COc1cc2nnn3c4ncccc4c(N=O)c3c2cc1OC
- growth (HCT-15 colon): 83.4%
- growth (HT29 colon): 57.5%
- growth (SNB-75 CNS): 79.8%
- growth (U251 CNS): 45.1%
- growth (PC-3 prostate): 74.8%
- growth (SK-MEL-5 melanoma): 113%
- growth (UACC-62 melanoma): 86.3%
- growth (LOX IMVI melanoma): 58.9%
- growth (SK-MEL-28 melanoma): 81.4%

SMILES: COC(=O)N[C@H]1CCc2cc(OC)c(OC)c(OC)c2-c2ccc(SC)c(=O)cc21
- growth (HCT-15 colon): 9.48% (active)
- growth (HT29 colon): 2.35% (active)
- growth (SNB-75 CNS): 32.4%
- growth (U251 CNS): 12.8%
- growth (PC-3 prostate): 22.4%
- growth (SK-MEL-5 melanoma): -42.9% (active)
- growth (UACC-62 melanoma): 34.9%
- growth (LOX IMVI melanoma): 15.7%
- growth (SK-MEL-28 melanoma): 56.9%

SMILES: Clc1cc(Cl)cc(N2N=C(c3cccc(Nc4ccncc4)c3)CC2c2ccc(Br)cc2)c1 (stereo not given)
- growth (HCT-15 colon): -66.5% (active)
- growth (HT29 colon): -12.2% (active)
- growth (SNB-75 CNS): 78.3%
- growth (U251 CNS): -29.8% (active)
- growth (PC-3 prostate): 33.3%
- growth (SK-MEL-5 melanoma): 79%
- growth (UACC-62 melanoma): 102%
- growth (LOX IMVI melanoma): -88.4% (active)
- growth (SK-MEL-28 melanoma): -21.8% (active)

SMILES: Nc1nnc2cc(Cl)ccc2n1
- growth (HCT-15 colon): 94.2%
- growth (HT29 colon): 119%
- growth (SNB-75 CNS): 91.6%
- growth (U251 CNS): 98.4%
- growth (PC-3 prostate): 77%
- growth (SK-MEL-5 melanoma): 102%
- growth (UACC-62 melanoma): 93.1%
- growth (LOX IMVI melanoma): 87.9%
- growth (SK-MEL-28 melanoma): 114%

SMILES: CCCN=C(N)c1ccc(NC(=O)c2ccc(C(=O)Nc3ccc(C(N)=NCCC)cc3)cc2)cc1
- growth (HCT-15 colon): 99.7%
- growth (HT29 colon): 102%
- growth (SNB-75 CNS): 78.1%
- growth (U251 CNS): 107%
- growth (PC-3 prostate): 90.8%
- growth (SK-MEL-5 melanoma): 27.2%
- growth (UACC-62 melanoma): 90.2%
- growth (LOX IMVI melanoma): 108%
- growth (SK-MEL-28 melanoma): 110%

SMILES: O=C(Nc1ccccc1)Oc1ccccc1-c1ccccc1
- growth (HCT-15 colon): 102%
- growth (HT29 colon): 96.5%
- growth (SNB-75 CNS): 75.5%
- growth (U251 CNS): 95.2%
- growth (SK-MEL-5 melanoma): 97.9%
- growth (UACC-62 melanoma): 93.2%
- growth (LOX IMVI melanoma): 95.2%
- growth (SK-MEL-28 melanoma): 107%

SMILES: O=C(Nc1ccc(F)cc1)c1c(NC(=O)C(F)(F)F)sc2c1CCCCC2
- growth (HCT-15 colon): 11.5%
- growth (HT29 colon): 5.86% (active)
- growth (SNB-75 CNS): -23% (active)
- growth (U251 CNS): 6.02% (active)
- growth (PC-3 prostate): 3.29% (active)
- growth (SK-MEL-5 melanoma): -55.6% (active)
- growth (UACC-62 melanoma): 3.56% (active)
- growth (LOX IMVI melanoma): 15%
- growth (SK-MEL-28 melanoma): 12.2%

SMILES: BrC(Br)(Br)c1cnc2ccccc2n1
- growth (HCT-15 colon): 31.7%
- growth (HT29 colon): -65.1% (active)
- growth (SNB-75 CNS): 102%
- growth (U251 CNS): 50.3%
- growth (PC-3 prostate): 62.3%
- growth (SK-MEL-5 melanoma): 73.9%
- growth (UACC-62 melanoma): 61.4%
- growth (LOX IMVI melanoma): 30.6%
- growth (SK-MEL-28 melanoma): 53.5%
